Data from PubChem BioAssay (NCATS).
Inconclusive results are not listed. The source made the active and inactive calls. Calls come from the whole dose curve; as a rule, active = well fitted inhibition curve with a large enough effect; inconclusive = small, poorly fitted or top-dose-only effect, or effect the other way; inactive = flat fitted curve, though single readings scatter. Peptide text beside a SMILES is read from it.

Molecular target: ATP-dependent 6-phosphofructokinase (Trypanosoma brucei brucei) (UniProt O15648)
Sequence (O15648 whole entry, looked up): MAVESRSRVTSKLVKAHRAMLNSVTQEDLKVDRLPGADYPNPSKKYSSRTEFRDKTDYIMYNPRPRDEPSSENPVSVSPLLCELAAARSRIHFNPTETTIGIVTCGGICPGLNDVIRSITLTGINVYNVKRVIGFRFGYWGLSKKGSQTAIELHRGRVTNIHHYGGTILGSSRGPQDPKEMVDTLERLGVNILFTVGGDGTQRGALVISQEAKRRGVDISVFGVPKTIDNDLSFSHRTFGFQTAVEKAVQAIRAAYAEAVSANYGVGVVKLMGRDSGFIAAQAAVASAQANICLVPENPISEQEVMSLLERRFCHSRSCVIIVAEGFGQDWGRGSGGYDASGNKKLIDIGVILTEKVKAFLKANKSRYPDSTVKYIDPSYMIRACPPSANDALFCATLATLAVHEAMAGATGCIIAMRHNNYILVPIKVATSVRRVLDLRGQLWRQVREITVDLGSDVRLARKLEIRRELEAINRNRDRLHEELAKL
Test: qHTS Assay to Find Inhibitors of T. brucei phosphofructokinase: hit validation (AID 492961);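 note: luminescence reports ADP formed as PFK phosphorylates fructose-6-phosphate with ATP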
Conditions: T. brucei PFK, ADP-Glo luminescence; series mostly up to 24.3 µM
Method in brief: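 Reaction: 0.1 M triethanolamine pH 8.0, 5 mM MgCl2, F6P 0.5 mM, ATP 0.1 mM, PFK 1.25 nM, 45 min RT. Read-out: ADP-Glo luminescence. Analysis: concentration-response fits, classed by r2 and efficacy.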

outcome, inactive:
CCOC(=O)C1=CC(OC(CC)CC)C(NC(C)=O)C(N)C1 (stereo unspecified)
COC1C=CO[C@@]2(C)Oc3c(C)c(O)c4c(O)c(c5c(nc6cc(C)ccn65)c4c3C2=O)NC(=O)/C(C)=C\C=CC(C)C(O)[C@@H](C)C(O)C(C)[C@@H](OC(C)=O)C1C (stereo partly specified)
COC(=O)C(Cc1ccccc1)NC(=O)C(N)CC(=O)O (stereo not drawn) (H-Asp-Phe-OMe; configuration not given here)
C[C@]12C=CC(=O)C=C1CCC1C2C(O)C[C@]2(C)C1CC[C@]2(O)C(=O)CO (stereo partly specified)
CC1(C)S[C@H]2C(NC(=O)[C@@H](N)c3ccc(O)cc3)C(=O)N2[C@@H]1C(=O)O (stereo partly specified)
CC(C)=CCC[C@](C)(O)C1CC=C(C)CC1 (stereo partly specified)
CO[C@]12C(COC(N)=O)C3=C(C(=O)C(C)=C(N)C3=O)N1CC1NC12 (stereo partly specified)
C[C@]1(c2ccccc2)OC(C(=O)O)=CC1=O
CC(=O)N[C@H](CC(C)C)C(=O)O
COc1ccc2cc(C(C)CO)ccc2c1 (stereo unspecified)
COC1C=CO[C@@]2(C)Oc3c(C)c(O)c4c(O)c(c(C=NN5CCN(C)CC5)c(O)c4c3C2=O)NC(=O)/C(C)=C\C=CC(C)C(O)[C@@H](C)C(O)C(C)[C@H](OC(C)=O)C1C (stereo partly specified)
CC1CCC(C(C)C)C(=O)C1 (stereo unspecified)
CNC1CC(N)[C@H](O)[C@@H](O[C@@H]2OC(CO)C3OC4(OC(C(N)CO)C(O)C(O)C4O)O[C@@H]3[C@H]2O)C1O (stereo partly specified)
CCCC(=O)O[C@]1(C(=O)CO)CCC2[C@@H]3CCC4=CC(=O)CC[C@]4(C)C3C(O)C[C@]21C (stereo partly specified)
CC(=O)[C@]1(O)CCC2C3C=C(Cl)C4=CC(=O)C5CC5[C@@]4(C)C3CC[C@]21C (stereo partly specified)
CC(=O)N[C@@H]1C(O)OC(CO)C(O)C1O (stereo partly specified)
C/C1=C2N=C(/C=C3N=C(/C(C)=C4\[N-]C(C)(C5N=C1C(C)(CCC(=O)NCC(C)OP(=O)([O-])O[C@H]1C(O)C(n6cnc7cc(C)c(C)cc76)O[C@@H]1CO)C5CC(N)=O)C(C)(CC(N)=O)C4CCC(N)=O)C(C)(CC(N)=O)C\3CCC(N)=O)C(C)(C)C/2CCC(N)=O.[CH2-]C1OC(n2cnc3c(N)ncnc32)C(O)C1O.[Co] (stereo partly specified)
O=C1OC(CO)C(O)C(O)C1O (stereo unspecified)
CNC1C(OC2C(O[C@@H]3C(O)C(O)[C@@H](N=C(N)N)C(O)C3N=C(N)N)OC(C)[C@@]2(O)CO)OC(CO)C(O)C1O (stereo partly specified)
COc1cc(C2c3cc4c(cc3C(O[C@@H]3OC5COC(c6cccs6)OC5C(O)C3O)C3COC(=O)C23)OCO4)cc(OC)c1O (stereo partly specified)
Nc1nc2ncc(CNc3ccc(C(=O)NC(CCC(=O)O)C(=O)O)cc3)nc2c(=O)[nH]1 (stereo unspecified)
